# Measurements taken from the supplement of paper PMC10849652.
# About 7,900 targets were measured; listed, in parts, are those with a hit and a random draw of the rest. About 0.6% of all pairs of compound and target were hits. Unmarked numbers belong to inactive results.
# How the values were obtained:
# Assay in all cases: log2 fold change, soluble protein after heating vs DMSO (PISA); higher = thermal stabilisation; K562 cells, 10 uM, 30 min; active = over 0.2 and 3.5 SD of the protein, either way, in both replicates (recomputed)
# filanesib = compound: CON(C)C(=O)N1N=C(c2cc(F)ccc2F)S[C@@]1(CCCN)c1ccccc1 [filanesib]
# In short: (§1)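 K562 cells (2×10^6 cells/mL) were treated with 10 μM compound for 30 min, and aliquots were heated for 3 min over 48°C-58°C. Pooled aliquots were extracted in PBS with 0.5% NP-40 at 4°C, and the supernatant after 21,000xg for 90 min was measured by TMTpro 16plex LC-MS/MS with channel sums equalised. Reported thermal stability, relative to control samples and from duplicates, is a log2 fold change.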
# zotarolimus = compound: CO[C@H]1C[C@@H]2CC[C@@H](C)[C@@](O)(O2)C(=O)C(=O)N2CCCC[C@H]2C(=O)O[C@H]([C@H](C)C[C@@H]2CC[C@H](n3cnnn3)[C@H](OC)C2)CC(=O)[C@H](C)/C=C(\C)[C@@H](O)[C@@H](OC)C(=O)[C@H](C)C[C@H](C)/C=C/C=C/C=C/1C [zotarolimus]
# In short: as §1
# alisertib = compound: COc1cc(Nc2ncc3c(n2)-c2ccc(Cl)cc2C(c2c(F)cccc2OC)=NC3)ccc1C(=O)O [alisertib]
# In short: as §1
# [1] = compound: COc1cc2nc(-c3cc(F)ccc3O)nc(N[C@@H]3CNC[C@H]3C(C)(C)O)c2cc1OC
# In short: as §1
# gefitinib = compound: COc1cc2ncnc(Nc3ccc(F)c(Cl)c3)c2cc1OCCCN1CCOCC1 [gefitinib]
# In short: as §1
# [2] = compound: COc1cccc2cc(-c3nc([C@H]4CC[C@H](C(=O)O)CC4)n4ncnc(N)c34)[nH]c12
# In short: as §1
# lapatinib = compound: CS(=O)(=O)CCNCc1ccc(-c2ccc3ncnc(Nc4ccc(OCc5cccc(F)c5)c(Cl)c4)c3c2)o1 [lapatinib]
# In short: as §1
# pictilisib = compound: CS(=O)(=O)N1CCN(Cc2cc3nc(-c4cccc5[nH]ncc45)nc(N4CCOCC4)c3s2)CC1 [pictilisib]
# In short: as §1
# [3] = compound: CS(=O)(=O)c1ccc(-c2cnc(N)c(C(=O)Nc3ccccc3)n2)cc1
# In short: as §1
# [4] = compound: C[C@@H]1COCCN1C2=NC(=NC(=C2)C3(CC3)S(=O)(=O)C)C4=C5C=CNC5=CC=C4
# In short: as §1
# [5] = compound: C[C@H](C1=CC=C(C=C1)C(=O)NC2=C3C=CNC3=NC=C2)N
# In short: as §1
# duvelisib = compound: C[C@H](Nc1ncnc2nc[nH]c12)c1cc2cccc(Cl)c2c(=O)n1-c1ccccc1 [duvelisib]
# In short: as §1
# gandotinib = compound: Cc1cc(Nc2cc(CN3CCOCC3)c3nc(C)c(Cc4ccc(Cl)cc4F)n3n2)n[nH]1 [gandotinib]
# In short: as §1
# tozasertib = compound: Cc1cc(Nc2cc(N3CCN(C)CC3)nc(Sc3ccc(NC(=O)C4CC4)cc3)n2)n[nH]1 [tozasertib]
# In short: as §1
# [6] = compound: Cc1cc(SCc2sc(-c3ccc(C(F)(F)F)cc3)nc2C)ccc1OCC(=O)O
# In short: as §1
# ispinesib = compound: Cc1ccc(C(=O)N(CCCN)[C@@H](c2nc3cc(Cl)ccc3c(=O)n2Cc2ccccc2)C(C)C)cc1 [ispinesib]
# In short: as §1
# [7] = compound: COC1=CC=C(C=C1)CN2C=CC3=C2C=C(C=C3)C(=O)NO
# In short: as §1
# crizotinib = compound: C[C@@H](Oc1cc(-c2cnn(C3CCNCC3)c2)cnc1N)c1c(Cl)ccc(F)c1Cl [crizotinib]
# In short: as §1
# doramapimod = compound: Cc1ccc(-n2nc(C(C)(C)C)cc2NC(=O)Nc2ccc(OCCN3CCOCC3)c3ccccc23)cc1 [doramapimod]
# In short: as §1
# idasanutlin = compound: COc1cc(C(=O)O)ccc1NC(=O)[C@@H]1N[C@@H](CC(C)(C)C)[C@](C#N)(c2ccc(Cl)cc2F)[C@H]1c1cccc(Cl)c1F [idasanutlin]
# In short: as §1
# Sequence of UniProt Q15906 (Q15906 whole entry, looked up): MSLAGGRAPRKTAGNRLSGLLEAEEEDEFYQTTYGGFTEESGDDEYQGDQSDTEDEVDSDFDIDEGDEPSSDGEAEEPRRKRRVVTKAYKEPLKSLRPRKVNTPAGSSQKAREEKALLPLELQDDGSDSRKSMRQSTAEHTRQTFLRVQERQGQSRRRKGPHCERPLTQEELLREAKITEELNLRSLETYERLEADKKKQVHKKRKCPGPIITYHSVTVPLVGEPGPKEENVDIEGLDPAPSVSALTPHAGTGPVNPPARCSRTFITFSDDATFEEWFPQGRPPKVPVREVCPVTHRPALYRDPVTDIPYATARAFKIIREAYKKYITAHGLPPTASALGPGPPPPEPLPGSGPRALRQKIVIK
# Sequence of UniProt Q86UV5 (Q86UV5 whole entry, looked up): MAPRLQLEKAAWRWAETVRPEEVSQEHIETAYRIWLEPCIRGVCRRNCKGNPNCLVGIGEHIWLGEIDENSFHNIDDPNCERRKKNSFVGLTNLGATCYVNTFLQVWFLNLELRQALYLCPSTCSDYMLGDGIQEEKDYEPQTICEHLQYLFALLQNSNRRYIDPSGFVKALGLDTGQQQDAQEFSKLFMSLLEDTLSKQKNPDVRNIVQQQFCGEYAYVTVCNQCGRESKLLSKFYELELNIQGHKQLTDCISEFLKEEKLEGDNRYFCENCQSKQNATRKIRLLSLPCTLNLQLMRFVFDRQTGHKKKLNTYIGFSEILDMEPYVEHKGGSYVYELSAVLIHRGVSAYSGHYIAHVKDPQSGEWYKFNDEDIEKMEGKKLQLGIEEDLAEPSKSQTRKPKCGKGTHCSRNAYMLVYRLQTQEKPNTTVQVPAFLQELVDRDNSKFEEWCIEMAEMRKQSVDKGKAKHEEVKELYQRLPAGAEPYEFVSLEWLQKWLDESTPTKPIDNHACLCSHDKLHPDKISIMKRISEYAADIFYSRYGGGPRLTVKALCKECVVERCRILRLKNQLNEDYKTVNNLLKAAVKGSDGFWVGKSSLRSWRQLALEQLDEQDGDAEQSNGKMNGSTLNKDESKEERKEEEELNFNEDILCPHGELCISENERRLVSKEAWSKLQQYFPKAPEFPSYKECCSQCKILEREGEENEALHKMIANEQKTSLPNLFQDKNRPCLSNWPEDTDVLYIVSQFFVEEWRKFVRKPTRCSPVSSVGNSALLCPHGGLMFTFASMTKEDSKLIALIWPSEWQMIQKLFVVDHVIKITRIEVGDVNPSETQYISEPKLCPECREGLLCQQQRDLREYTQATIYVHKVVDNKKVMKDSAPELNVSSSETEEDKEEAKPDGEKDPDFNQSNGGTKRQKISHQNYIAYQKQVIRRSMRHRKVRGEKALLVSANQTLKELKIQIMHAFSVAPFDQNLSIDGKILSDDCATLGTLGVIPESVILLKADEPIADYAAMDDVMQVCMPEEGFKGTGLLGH
# Sequence of UniProt Q86TN4 (Q86TN4 whole entry, looked up): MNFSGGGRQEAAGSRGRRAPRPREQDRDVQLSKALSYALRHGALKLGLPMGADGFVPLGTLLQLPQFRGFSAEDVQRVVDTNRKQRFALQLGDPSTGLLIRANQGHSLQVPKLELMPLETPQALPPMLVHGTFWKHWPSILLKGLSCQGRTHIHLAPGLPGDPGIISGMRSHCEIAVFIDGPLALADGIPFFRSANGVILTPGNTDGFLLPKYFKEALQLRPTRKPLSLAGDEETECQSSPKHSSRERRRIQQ
# Sequence of UniProt Q5VZI3 (Q5VZI3 whole entry, looked up): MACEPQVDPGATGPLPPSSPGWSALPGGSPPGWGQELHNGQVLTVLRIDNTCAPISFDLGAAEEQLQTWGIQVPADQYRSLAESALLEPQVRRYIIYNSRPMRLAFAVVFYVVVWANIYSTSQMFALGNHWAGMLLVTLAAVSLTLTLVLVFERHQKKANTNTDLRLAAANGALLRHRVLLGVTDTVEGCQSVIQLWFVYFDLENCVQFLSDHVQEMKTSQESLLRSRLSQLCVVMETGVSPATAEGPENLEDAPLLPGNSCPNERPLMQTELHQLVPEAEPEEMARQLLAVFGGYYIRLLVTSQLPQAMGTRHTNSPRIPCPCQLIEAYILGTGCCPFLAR
# Sequence of UniProt P36406 (P36406 whole entry, looked up): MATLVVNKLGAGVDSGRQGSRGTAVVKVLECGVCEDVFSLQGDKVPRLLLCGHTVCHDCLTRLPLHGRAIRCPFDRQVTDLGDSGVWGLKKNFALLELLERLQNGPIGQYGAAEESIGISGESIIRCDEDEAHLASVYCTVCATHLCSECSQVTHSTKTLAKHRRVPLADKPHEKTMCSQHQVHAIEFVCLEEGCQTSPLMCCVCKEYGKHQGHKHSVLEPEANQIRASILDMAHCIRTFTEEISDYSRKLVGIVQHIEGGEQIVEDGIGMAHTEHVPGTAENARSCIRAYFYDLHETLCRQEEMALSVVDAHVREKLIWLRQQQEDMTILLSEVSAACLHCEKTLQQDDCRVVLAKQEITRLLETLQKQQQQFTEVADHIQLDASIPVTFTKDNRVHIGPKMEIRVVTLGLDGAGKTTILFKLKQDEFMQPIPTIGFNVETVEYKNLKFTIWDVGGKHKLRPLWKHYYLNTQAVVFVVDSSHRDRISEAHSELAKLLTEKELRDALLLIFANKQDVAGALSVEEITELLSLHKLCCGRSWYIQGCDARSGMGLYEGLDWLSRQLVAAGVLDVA
# Sequence of UniProt O00124 (O00124 whole entry, looked up): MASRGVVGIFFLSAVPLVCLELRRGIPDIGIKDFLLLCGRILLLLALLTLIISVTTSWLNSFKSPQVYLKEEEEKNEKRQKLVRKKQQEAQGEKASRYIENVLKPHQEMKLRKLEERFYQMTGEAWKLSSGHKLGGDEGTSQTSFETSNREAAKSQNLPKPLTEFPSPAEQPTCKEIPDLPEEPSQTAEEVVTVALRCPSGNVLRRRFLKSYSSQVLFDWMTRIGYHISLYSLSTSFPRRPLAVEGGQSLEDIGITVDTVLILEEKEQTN
# Sequence of UniProt O95857 (O95857 whole entry, looked up): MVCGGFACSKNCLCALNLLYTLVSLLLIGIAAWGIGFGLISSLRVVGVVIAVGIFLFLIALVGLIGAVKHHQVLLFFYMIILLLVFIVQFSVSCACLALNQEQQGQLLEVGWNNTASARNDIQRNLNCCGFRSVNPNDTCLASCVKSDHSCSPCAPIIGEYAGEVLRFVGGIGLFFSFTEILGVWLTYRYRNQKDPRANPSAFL
# Sequence of UniProt Q16881 (Q16881 whole entry, looked up): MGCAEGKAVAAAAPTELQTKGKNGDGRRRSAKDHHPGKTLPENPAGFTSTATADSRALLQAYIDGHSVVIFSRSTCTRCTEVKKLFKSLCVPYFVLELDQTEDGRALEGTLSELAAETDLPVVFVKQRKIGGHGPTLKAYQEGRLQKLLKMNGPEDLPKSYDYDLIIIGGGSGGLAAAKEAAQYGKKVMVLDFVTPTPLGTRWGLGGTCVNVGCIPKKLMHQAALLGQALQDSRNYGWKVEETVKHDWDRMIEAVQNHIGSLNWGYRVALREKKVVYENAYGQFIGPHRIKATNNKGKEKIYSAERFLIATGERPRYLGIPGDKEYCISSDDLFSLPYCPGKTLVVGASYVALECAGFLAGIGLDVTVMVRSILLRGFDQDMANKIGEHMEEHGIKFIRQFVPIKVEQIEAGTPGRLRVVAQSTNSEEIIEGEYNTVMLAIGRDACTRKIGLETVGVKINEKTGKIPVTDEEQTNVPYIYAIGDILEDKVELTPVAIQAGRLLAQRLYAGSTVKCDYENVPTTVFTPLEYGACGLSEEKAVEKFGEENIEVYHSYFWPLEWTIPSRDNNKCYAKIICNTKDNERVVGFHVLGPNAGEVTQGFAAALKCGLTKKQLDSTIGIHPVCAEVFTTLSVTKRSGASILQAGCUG
# Sequence of UniProt P98170 (P98170 whole entry, looked up): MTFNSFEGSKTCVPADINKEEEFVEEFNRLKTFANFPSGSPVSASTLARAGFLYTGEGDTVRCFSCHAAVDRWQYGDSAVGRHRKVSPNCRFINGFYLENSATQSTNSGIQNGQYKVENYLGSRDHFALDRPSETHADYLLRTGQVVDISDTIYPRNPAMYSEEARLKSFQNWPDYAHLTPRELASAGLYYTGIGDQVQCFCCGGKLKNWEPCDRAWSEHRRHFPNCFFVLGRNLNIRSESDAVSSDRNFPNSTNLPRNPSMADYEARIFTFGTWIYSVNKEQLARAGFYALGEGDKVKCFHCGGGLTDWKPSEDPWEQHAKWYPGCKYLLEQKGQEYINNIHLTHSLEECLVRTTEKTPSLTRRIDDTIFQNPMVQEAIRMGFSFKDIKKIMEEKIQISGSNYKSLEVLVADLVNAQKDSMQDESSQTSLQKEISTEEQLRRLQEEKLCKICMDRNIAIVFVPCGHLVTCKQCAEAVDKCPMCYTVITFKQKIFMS
# Sequence of UniProt Q9BZM6 (Q9BZM6 whole entry, looked up): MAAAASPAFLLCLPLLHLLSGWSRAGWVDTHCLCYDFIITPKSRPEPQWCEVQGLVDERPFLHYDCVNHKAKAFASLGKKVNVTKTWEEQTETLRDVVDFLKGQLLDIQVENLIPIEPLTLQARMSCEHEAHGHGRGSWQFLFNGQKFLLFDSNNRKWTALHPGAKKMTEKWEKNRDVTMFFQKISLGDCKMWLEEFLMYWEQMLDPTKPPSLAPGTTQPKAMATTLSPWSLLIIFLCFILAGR
# Sequence of UniProt Q86XT9 (Q86XT9 whole entry, looked up): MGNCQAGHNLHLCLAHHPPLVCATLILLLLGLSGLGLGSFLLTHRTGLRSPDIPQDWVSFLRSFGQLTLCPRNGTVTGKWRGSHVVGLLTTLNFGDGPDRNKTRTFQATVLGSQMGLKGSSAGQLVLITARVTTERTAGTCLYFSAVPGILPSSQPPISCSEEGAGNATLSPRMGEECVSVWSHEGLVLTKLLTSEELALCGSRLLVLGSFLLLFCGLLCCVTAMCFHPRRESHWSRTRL
# Sequence of UniProt Q629K1 (Q629K1 whole entry, looked up): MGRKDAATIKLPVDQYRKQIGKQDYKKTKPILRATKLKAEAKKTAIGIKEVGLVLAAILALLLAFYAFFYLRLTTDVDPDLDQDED
Target,log2 fold change (filanesib),log2 fold change (zotarolimus),log2 fold change (alisertib),log2 fold change [1],log2 fold change (gefitinib),log2 fold change [2],log2 fold change (lapatinib),log2 fold change (pictilisib),log2 fold change [3],log2 fold change [4],log2 fold change [5],log2 fold change (duvelisib),log2 fold change (gandotinib),log2 fold change (tozasertib),log2 fold change [6],log2 fold change (ispinesib),log2 fold change [7],log2 fold change (crizotinib),log2 fold change (doramapimod),log2 fold change (idasanutlin)
TSPAN13 (UniProt O95857),-0.041,0.022,-0.164,-0.013,0.047,-0.064,-0.053,0.053,-0.055,0.4,-0.17,0.045,-0.05,-0.06,-0.124,-0.03,–,–,–,–
TRIM23 (UniProt P36406),-0.031,0.036,-0.078,–,0.012,0.039,–,0.204,0.143,–,-0.122,0.008,0.128,-0.135,0.001,0.115,0.019,0.152,-0.043,–
UBXN8 (UniProt O00124),0.069,-0.028,–,-0.035,–,–,0.023,-0.002,0.054,-0.094,0.161,0.234,0.026,-0.077,-0.101,-0.193,–,–,–,-0.116
VDAC1 (UniProt C9JI87),0.001,-0.217,-0.119,0.161,-0.014,-0.014,-0.182,–,0.017,-0.195,0.275,0.09,–,–,-0.281,-0.743 (active),–,–,–,-0.018
WDR4 isoform 3 (UniProt P57081),-0.007,–,–,–,–,–,–,0.359,0.074,0.125,–,–,-0.247,–,–,–,–,–,–,–
WARS1 (UniProt G3V3P2),0.087,–,–,–,–,–,–,–,-0.07,–,–,–,–,–,–,–,–,–,–,–
WARS1 (UniProt G3V277),0.066,–,0.04,–,0.021,0.145,–,0.095,-0.009,–,–,–,-0.218,-0.206,–,–,-0.163,-0.001,0.029,0.127
ULBP1 (UniProt Q9BZM6),0.071,0.022,-0.023,0.164,–,0.001,0.002,–,0.188,0.192,0.156,-0.024,–,0.044,0.014,0.011,–,–,–,0.036
TRPT1 isoform 4 (UniProt Q86TN4),-0.053,–,-0.055,–,–,-0.061,–,–,-0.176,–,–,–,–,–,–,-0.105,-0.088,-0.011,0.013,-0.194
UTP20 (UniProt O75691),–,–,–,-0.087,–,–,0.076,–,–,-0.379,–,–,–,0.021,–,–,–,–,–,–
TRIQK (UniProt Q629K1),0.1,-0.08,-0.142,–,–,0.106,–,–,0.003,0.072,0.017,0.073,–,-0.003,-0.006,0.182,-0.002,0.024,0.008,–
XIAP (UniProt P98170),0.046,0.008,0.089,0.085,0.115,0,-0.01,0.054,0.125,0.092,-0.09,0.068,0.061,-0.01,-0.036,–,–,–,–,0.009
USP48 (UniProt Q86UV5),-0.016,–,0.19,–,0.053,-0.031,–,–,0.015,–,–,–,–,–,–,–,–,–,–,–
U2AF1L5 (UniProt P0DN76),–,–,-0.517,–,-0.048,-0.238,–,–,–,–,–,-0.014,–,-0.025,0.023,–,-0.034,-0.105,-0.1,-0.051
WDR75 (UniProt Q8IWA0),–,-0.078,-0.054,-0.04,0.198,-0.078,-0.011,–,–,-0.03,0.185,-0.082,–,-0.2,0.112,-0.219,-0.071,-0.07,0.145,0.177
WARS1 (UniProt G3V339),–,–,–,–,–,–,–,–,–,-0.123,–,–,–,–,–,–,–,–,–,–
TTC26,–,–,–,–,–,–,–,–,–,–,–,–,–,-0.11,–,0.105,–,–,–,–
TMEM8A (UniProt Q9HCN3),0.188,-0.093,-0.153,-0.008,-0.038,0.085,0.065,0.121,0.425,–,0.049,0.394,0.014,-0.026,-0.095,-0.065,–,–,–,–
"WDR46, A0A0G2JJL1",0.533,–,-0.167,-0.134,0.039,-0.207,0.154,–,-0.119,-0.581,–,-0.157,–,0.198,-0.125,–,-0.108,0.086,0.236,–
TMEM268 isoform 3 (UniProt Q5VZI3),-0.064,0.104,0.014,-0.25,-0.079,0.001,0.09,-0.088,-0.146,-0.308,-0.078,0.371,0.124,-0.073,-0.063,-0.227,–,–,–,-0.135
TRIM5 (UniProt Q9C035),0.121,-0.066,–,–,–,–,–,–,-0.032,0.037,0.148,-0.109,–,-0.096,-0.127,-0.821 (active),–,–,–,-0.086
TMEM219 (UniProt Q86XT9),-0.065,-0.181,–,-0.011,-0.029,–,0.058,-0.277,0.049,-0.036,0.114,-0.163,0.034,-0.055,-0.241,–,–,–,–,-0.017
TXNRD1 isoform 7 (UniProt Q16881),-0.034,–,–,0.242,–,–,-0.07,0.037,0.075,-0.026,–,-0.049,0.125,–,-0.015,–,–,–,–,–
VPS72 isoform 2 (UniProt Q15906),0.084,-0.008,-0.066,-0.047,0.033,-0.094,0.012,–,-0.041,0.093,0.196,-0.021,–,0.007,-0.021,0.218,–,–,–,0.062
